IL1B secr inh – blocks inflammasome-driven IL-1 beta release; THP-1 LPS/ATP IL-1B secretion, AlphaLISA, 16 h; stronger effect = lower value; activity change, % at 57.5 µM; AID 743279; actives 4.7% (n = 360,000); in the data active = activity change below about -50%; inconclusive = mostly about -30% to -49%
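Secreted IL-1B measured by AlphaLISA bead assay after 16 h compound exposure of THP-1 cells; compounds (final up to 57.5 uM) added 1 h before LPS (250 ng/mL) and ATP (1.25 mM) stimulation; lower signal means less secretion.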
LDHA block – LDHA (human) enzyme inhibition; P00338; purified LDHA, NADH/diaphorase-resazurin fluorescence; stronger effect = lower value; activity change, % (values are at about 110 or 230 µM); actives 0.15% (n = 480,000); in the data active = activity change below about -30%; inconclusive = mostly about -25% to -30%;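 also: plate controls were DMSO wells for no effect and wells without enzyme for full effect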
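LDH5 2 nM; NADH 0.06 mM, pyruvate 0.2 mM; 200 mM Tris pH 7.4, EDTA, Tween-20; 5 min RT. Detection: diaphorase 0.133 mg/mL + resazurin 37 µM, fluorescence ex540/em590 at 0 and 20 min; normalized to enzyme-free and DMSO wells.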
VP16 counter – inhibits Gal4-VP16 luciferase reporter, ROR gamma counter-screen; Drosophila S2 Gal4-VP16 UAS-luciferase, luminescence, 20 h; Potency, µM (top dose mostly 53.6 µM), without a hit: at the highest dose activity, negative = inhibition, hits mostly inhibitors; actives 3.5% (n = 310,000); AID 2546;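 also: Gal4-VP16 expression switched on by copper sulfate through the metallothionein promoter; potency is read from the fitted curve at half-maximal effect; nearly all actives have a fitted effect of over 50% in size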
TDP1 cell noCPT – qHTS for Inhibitors of human tyrosyl-DNA phosphodiesterase 1 (TDP1): qHTS in cells in absence of CPT | DT40 Tdp1-/- hTDP1 cells, no CPT, ATP luminescence, 48 h | Potency, µM (titrated, usually from 46.2 µM), for the others: at the top dose activity change, negative = growth inhibition, actives largely listed as inhibitors | actives 15% (n = 420,000) | AID 686978, 2013; also: potency is read from the fitted curve at half-maximal effect; nearly all actives have a fitted effect of over 55% in size
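Stably hTDP1-transfected Tdp1-null chicken DT40 cells were treated with library compounds minus camptothecin and grown for at least 48 hr at 37 °C, after which cellular ATP was quantified by luminescence.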
TDP1 cell CPT – DT40-hTDP1 cell growth loss with CPT. chicken DT40 Tdp1-/-;hTDP1 cells + 20 nM CPT, ATP luminescence, 48 h. Potency, µM (highest dose often 46.2 µM), for the others: at the highest dose activity change, negative = growth inhibition, actives largely listed as inhibitors. actives 12% (n = 420,000). AID 686979; also: potency is read from the fitted curve at half-maximal effect; nearly all actives have a fitted effect of over 55% in size
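Cell growth measured by CellTiter-Glo luminescence after a minimum 48 h, 37 C compound exposure with 20 nM CPT in Tdp1-knockout DT40 cells stably expressing hTDP1, seeded 400/well; qHTS titration format.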
RORgamma inh – blocks mouse ROR gamma transcriptional activity; Drosophila S2 Gal4-RORgamma UAS-luciferase reporter, 20 h; P51450; AID 2551; Potency, µM (top dose mostly 53.6 µM), for the others: at the top dose activity change, negative = inhibition, usual class: inhibitors; actives 5.4% (n = 310,000); also: potency is read from the fitted curve at half-maximal effect; nearly all actives have a fitted effect of over 60% in size
Target sequence (P51450 whole entry, looked up, the tested form may be a part): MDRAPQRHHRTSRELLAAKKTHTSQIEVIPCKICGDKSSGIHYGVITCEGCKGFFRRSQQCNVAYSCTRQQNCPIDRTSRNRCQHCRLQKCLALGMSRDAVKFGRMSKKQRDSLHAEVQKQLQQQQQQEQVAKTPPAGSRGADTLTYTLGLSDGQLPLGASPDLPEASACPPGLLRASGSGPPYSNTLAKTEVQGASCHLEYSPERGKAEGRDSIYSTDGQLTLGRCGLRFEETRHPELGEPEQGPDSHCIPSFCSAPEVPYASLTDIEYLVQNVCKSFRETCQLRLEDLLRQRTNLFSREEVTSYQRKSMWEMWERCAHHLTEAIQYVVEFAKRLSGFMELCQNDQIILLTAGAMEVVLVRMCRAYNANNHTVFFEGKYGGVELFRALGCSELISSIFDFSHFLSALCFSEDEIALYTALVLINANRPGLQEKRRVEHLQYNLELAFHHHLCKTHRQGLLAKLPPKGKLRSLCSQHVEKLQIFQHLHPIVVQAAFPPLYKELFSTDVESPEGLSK
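Using a luciferase readout, inhibitors were identified by reduced reporter activity in Drosophila cells coexpressing a copper-inducible Gal4–ROR gamma fusion and UAS-driven Photinus luciferase, incubated 20 hr after 700 uM copper sulfate.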
* marks the source's active call; other numbers are inactive results; ? = inconclusive; . = no result shown; [ ] = remark or other dose. The list is not random: actives were taken first. Their share in the collection is about 18%. Unless noted, calls follow the shape of the dose curve; as a rule, active = well fitted curve in the direction sought with a large enough effect; inconclusive = small, poorly fitted or top-dose-only effect, or another doubt; inactive = no such curve, though single readings can be large; an effect the other way counts as inactive or inconclusive. Unless noted, % is scaled to controls: 0 for no effect and ±100 for the full control effect.

SMILES	IL1B secr inh	LDHA block	VP16 counter	TDP1 cell noCPT	TDP1 cell CPT	RORgamma inh
CC(C)[C@H](NC(=O)Cc1ccccc1)C(=O)OCc1cc(=O)n2c(n1)sc1ccccc12	8	-2	0%	13µM*	15µM*	14%
CCOC(=O)c1cc(-c2ccccc2)n(CCC(=O)Nc2ccc(Cl)c(C(F)(F)F)c2)c1C	.	2	.	4.6µM*	3.7µM*	.
Cc1ccc2cc(CN(Cc3ccc4c(c3)OCO4)Cc3nnnn3Cc3ccco3)c(=O)[nH]c2c1	-53*	1	14%	?	16µM*	-20%
Cc1cc(Oc2ccc3ccccc3c2)nc(SCC(=O)c2ccccc2)n1	12	-2	-10%	18µM*	21µM*	30%
CN(C)C(=O)c1cnc(Sc2ncc(C(F)(F)F)cc2Cl)n1C	35	2	-2%	8.2µM*	8.2µM*	?
CC(=O)Oc1oc(-c2ccccc2)nc1C=Nc1ccccc1	-8	-12	?	?	-27%	?
O=C(CCc1ccccc1)NCC(c1ccco1)N1CCc2ccccc21 (stereo not drawn)	-7	-4	.	4.1µM*	4.6µM*	.
O=C(C[n+]1ccccc1Cl)c1ccc(F)cc1	.	.	.	-16%	-14%	.
O=C(CN1CCN(c2ccccc2O)CC1)Nc1ccnn1Cc1cccc(Cl)c1	.	6	.	.	.	.
COc1ccccc1C/C(N)=N/OC(=O)c1cccc([N+](=O)[O-])c1C	11	0	13µM*	?	?	-37%
CC(C)n1ccc2nc3ccn(-c4ncn[nH]4)c(=O)c3cc2c1=O	.	16	.	.	.	.
Cc1ccc2nc(C)cc(C(=O)N3CCCC(N4CCN(c5ccccc5C)CC4)C3)c2c1 (stereo not drawn)	-3	-15	-9%	?	15µM*	-9%
COc1ccccc1C(=O)NCC(c1ccc(N(C)C)cc1)N1CCc2ccccc21 (stereo not drawn)	.	1	.	16µM*	21µM*	.
O=C(Nc1ccc(N2CCCC2)cc1)c1cccc(-c2cc3ccccc3oc2=O)c1	-23	-1	18%	23µM*	16µM*	26%
Cc1ccc2c(c1)-c1c(ssc1=S)C(C)(C)N2C(=O)c1ccco1	-57*	-1	-2%	16µM*	?	23%
CCOC(=O)c1ccc(N2C(=O)c3n[nH]c(-c4ccco4)c3C2c2ccccc2OC)cc1 (stereo not drawn)	.	-1	.	6.5µM*	18µM*	.
CN1OC[C@@H]2CN[C@H](c3ccc(-c4ccc(C#N)cc4)cc3)C[C@@H]21	6	-10	.	23µM*	18µM*	.
Cc1cc(C)c(OCC(=O)Nc2ccc(S(=O)(=O)N3CCCC3)cc2)c(C)c1	-29	0	.	?	?	.
CCn1c(=O)c2cc(C(=O)NCCCN3CCN(c4ccc(F)cc4)CC3)sc2c2ccccc21	.	2	.	6.5µM*	18µM*	.
CC(C(=O)O)n1nnc2ccccc21 (stereo not drawn)	-4	-2	8%	4%	-20%	1%
CCOC(=O)c1c(CN(C)C)oc2cc(CN(C)C)c(O)c(CSc3ccccc3)c12	-50*	-3	1%	-24%	-21%	1%[10 µM]
CCC(C)(C)C1CCC(NC(=O)c2cccnc2Cl)CC1 (stereo not drawn)	.	5	.	.	.	.
CN(C)C/C(Cl)=C(\Cl)c1ccccc1	-5	-2	0%	5.2µM*	5.2µM*	4%
O=C1c2cc(F)ccc2OC2(CCNCC2)C12CC(c1ccccc1)=NO2 (stereo not drawn)	-53*	-2	-18%	?	15µM*	-36%
COc1ccc(N2C(=O)[C@@H]3[C@H](C2=O)[C@H](C(C)=O)N2c4ccccc4C=C[C@@H]32)cc1	14	9	4%	-12%	4%	14%
SMILES	IL1B secr inh	LDHA block	VP16 counter	TDP1 cell noCPT	TDP1 cell CPT	RORgamma inh
COC(=O)CSc1nnc(-c2ccco2)n1Cc1ccco1	31	-1	-9%	9%	-15%	2%
Cc1ccc(NC(=O)Cn2c(O)c(N=NS(=O)(=O)c3ccc(C)cc3)c3ccccc32)cc1	-5	-4	0%	15µM*	?	?
CCN(CC)c1nc(NN)nc(Nc2ccc(C)c(Cl)c2)n1	-76*	5	.	?	?	.
CCN1CCC2(CC1)Oc1c(OC)cccc1C1CC(c3ccc4c(c3)OCCO4)=NN12 (stereo not drawn)	.	23	.	.	.	.
c1cc(-c2cc3nc(NCC4CC4)ccn3n2)ccc1OCCN1CCOCC1	-21	-3	.	23µM*	23µM*	.
CCN(C(=O)Cn1nc(Cc2ccncc2)c2ccccc2c1=O)c1cc(Cl)ccc1OC	.	5	.	.	.	.
O=C(NCC(=O)N(Cc1cccs1)C1(C(=O)NC2CCCC2)CCCCC1)c1ccccc1	.	1	.	.	.	.
O=C(Cc1cccc(F)c1)OCc1cc(-c2ccccc2)on1	.	3	.	.	.	.
CCc1nc(N2CCN(C(=O)c3ccccc3)CC2)c(C#N)c2c1COC(C)(C)C2	0	6	3%	15µM*	18µM*	-1%
COc1ccc(N(Cc2cc(CN3CCOCC3)cs2)S(=O)(=O)c2ccccc2C)cc1	.	8	.	.	.	.
O=C(O)c1ccc(COc2cccc(Cl)c2)s1	.	7	.	.	.	.
CC(C)C[C@@H](CN1CCCC1CN1C(=S)NC[C@@H]1Cc1ccc(O)cc1)N1C[C@H](Cc2ccc(O)cc2)N(CC2CCCCCC2)C1=S (stereo partly drawn)	-83*	-2	.	8.2µM*	15µM*	.
COc1ccc(NC(=S)NC(=O)Cc2ccccc2)cc1	15	-2	7.1µM*	19%	-1%	8.9µM*
CCOCc1ccccc1CNC(=O)c1ccc2c(c1)NC(=O)CS2	.	-14	.	.	.	.
COc1cc(C(=O)/C=C/c2ccc(Cl)cc2)ccc1OCC(=O)O	.	-1	.	.	.	.
O=C(Nc1ccc(Cl)cc1)Nc1nnc(COc2ccc(Cl)cc2)s1	.	3	.	.	.	.
COc1ccc(NC(=O)c2cncc(Br)c2)cc1S(=O)(=O)N1CCCCC1	-11	-3	-9%	21µM*	?	?
Cc1ccc(-n2[nH]c3c4c(ccc3c2=O)C(=O)c2ccccc2C4=O)cc1	-4	2	3%	-21%	-8%	-5%[10 µM]
CC1CCN(c2nc3ccc(C(=O)NCCCN4CCCCC4)cc3s2)CC1	-20	0	4%	23µM*	?	1%

Screens (PubChem)
